The nature of assay [1]: qHTS assay to identify small molecule antagonists of the estrogen receptor alpha (ER-alpha) signaling pathway using the BG1 cell line in the presence of 0.1 nM 17-beta-estradiol - cell viability counter screen (AID 1259241). Also: nearly all actives have a fitted effect of over 40% in size. The gist of the method: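 Viability in VM7Luc4E2 cells after 22 hr compound exposure under 0.1 nM 17beta-estradiol stimulation, by CellTiter-Fluor.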

The nature of assay [2]: qHTS assay to identify small molecule antagonists of the androgen receptor (AR) signaling pathway using the MDA cell line in the presence of 0.5 nM R1881 - cell viability counter screen (AID 1259242). Also: nearly all actives have a fitted effect of over 45% in size. The method, boiled down:
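MDA-kb2 cells (human breast carcinoma, stably carrying MMTV-luciferase reporter) were exposed to compounds with 0.5 nM R1881 (final) for 16 hr at 37C, 0% CO2; viability then read as live-cell protease fluorescence (CellTiter-Fluor, 30 min) in the same wells.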
On the technique in general: qHTS replaces the single test concentration by a dilution series.

Assay [3] deals with Estrogen receptor (Homo sapiens) (UniProt P03372). The experiment in a line: qHTS assay to identify small molecule antagonists of the estrogen receptor alpha (ER-alpha) signaling pathway using the BG1 cell line in the presence of 0.1 nM 17-beta-estradiol (AID 1259244). Also: nearly all actives have a fitted effect of over 50% in size. The gist of the method: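 VM7Luc4E2 cells (endogenous full-length ER-alpha, stable 4xERE-luciferase) were grown 5 days in phenol red-free medium with charcoal-stripped FBS, then exposed 22 h at 37C to compounds plus 0.1 nM (final) 17beta-estradiol; ONE-Glo luminescence read-out.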
Chain of Estrogen receptor (Homo sapiens) (P03372 whole entry, looked up): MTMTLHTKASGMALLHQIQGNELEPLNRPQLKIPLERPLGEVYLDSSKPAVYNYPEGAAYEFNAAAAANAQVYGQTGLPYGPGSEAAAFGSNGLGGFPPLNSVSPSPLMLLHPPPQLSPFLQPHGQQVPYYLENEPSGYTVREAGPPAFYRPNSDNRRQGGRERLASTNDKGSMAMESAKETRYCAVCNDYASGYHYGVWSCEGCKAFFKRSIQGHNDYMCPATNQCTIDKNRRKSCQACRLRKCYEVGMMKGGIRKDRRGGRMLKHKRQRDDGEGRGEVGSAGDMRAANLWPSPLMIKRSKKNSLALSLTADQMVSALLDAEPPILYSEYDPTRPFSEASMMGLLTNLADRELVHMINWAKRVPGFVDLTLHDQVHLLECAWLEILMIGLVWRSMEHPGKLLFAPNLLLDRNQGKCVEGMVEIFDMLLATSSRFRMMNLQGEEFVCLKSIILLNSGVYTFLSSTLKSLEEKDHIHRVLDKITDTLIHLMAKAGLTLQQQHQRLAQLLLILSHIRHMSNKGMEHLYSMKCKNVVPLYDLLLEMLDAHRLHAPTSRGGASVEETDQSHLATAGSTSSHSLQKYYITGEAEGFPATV

Assay [4] can be described thus: qHTS assay to identify small molecule phospholipidosis (PLD) inducers (AID 1259344; active = well fitted curve in the direction sought with a large enough effect; an effect the other way counts as inactive or inconclusive; also: potency is read from the fitted curve at half-maximal effect). The method, boiled down:
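Quantitative HTS in HepG2: compound plus LipidTOX Red dye for 24 h, paraformaldehyde fixation with Hoechst 33342, widefield high-content imaging; amiodarone as positive and DMSO as negative control.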

Assay [5] can be described thus: qHTS assay to identify small molecule HDAC inhibitors (AID 1259364). Also: top concentration of the series differs between compounds; nearly all actives have a fitted effect of over 45% in size. The method, boiled down: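 Wild-type HCT-116 cells were plated overnight, exposed to compounds for 2 h at 37 °C, then given HDAC-Glo class I/II luminogenic reagent for 30 min at room temperature before luminescence was read.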
Assay [6] in a line: qHTS assay to identify small molecule agonists of the sonic hedgehog signaling (Shh) pathway - cell viability counter screen (AID 1259366). Also: nearly all actives have a fitted effect of over 50% in size. Also: potency is read from the fitted curve at half-maximal effect. The method, boiled down:
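Stable Gli1-Luc NIH/3T3 clone, 2,000 cells/well. Compound exposure 24hr at 37C. Read-out: CellTiter-Fluor fluorescence.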

Assay [7] in a line: qHTS assay to identify small molecule agonists of the sonic hedgehog signaling (Shh) pathway (AID 1259368; calls by dose curve; also: series mostly up to about 92 µM; nearly all actives have a fitted effect of over 15% in size). The method, boiled down: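 NIH/3T3-derived 3T3Gli1-Luc cells carrying a stably integrated Gli1 response element–firefly luciferase reporter were plated, left 4 hr at 37 C, then given compounds in DMSO for 24 hr. Luminescence was read 30 min after adding luciferase reagent.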

Assay [8] concerns the target Estrogen receptor beta (Homo sapiens) (UniProt Q92731). The experiment in a line: qHTS assay to identify small molecule agonists of the estrogen receptor beta (ER-beta) signaling pathway (AID 1259377; active = well fitted activation curve with a large enough effect in the signal ratio in the repeat runs, not every such curve was filed as active; the % refers to the signal ratio). The method, boiled down:
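Measured by fluorescence intensity from a B/G FRET beta-lactamase substrate (2 h, room temperature) in ER-beta-UAS-bla HEK293T cells treated with DMSO-dissolved compounds for 16 hr at 37C and 5% CO2.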

The nature of assay [9]: qHTS assay to identify small molecule agonists of the androgen receptor (AR) signaling pathway in the presence of an antagonist - cell viability counter screen (AID 1259379). Also: series mostly up to about 92 µM; nearly all actives have a fitted effect of over 25% in size. The method, boiled down: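 MDA-kb2 human breast carcinoma cells (stable MMTV-luciferase, AR/GR responsive) were seeded 3,000 cells/well, pre-incubated 5 hr at 37C without CO2, then given 3.0uM nilutamide and compounds at 15 concentrations for 16 hr. Viability was read by CellTiter-Fluor fluorescence.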

The nature of assay [10]: qHTS assay to identify small molecule agonists of the estrogen receptor beta (ER-beta) signaling pathway - cell viability counter screen (AID 1259380). Also: nearly all actives have a fitted effect of over 30% in size. Also: potency is read from the fitted curve at half-maximal effect. The method, boiled down:
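ER-beta-UAS-bla HEK293T cells in medium with 2% charcoal-stripped FBS were preincubated 6 hr at 37C, dosed with compound in DMSO for 16 hr, then after the bla read, CellTiter-Glo was added for 30 min at room temperature; luminescence recorded.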

For assay [11], the target named is Estrogen receptor (Homo sapiens) (UniProt P03372). The assay can be described thus: qHTS assay to identify small molecule agonists of the estrogen receptor alpha (ER-alpha) signaling pathway in the presence of an antagonist (AID 1259383; calls by dose curve; also: top concentration of the series differs between compounds; nearly all actives have a fitted effect of over 15% in size). The gist of the method:
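VM7Luc4E2 cells (endogenous full-length ER-alpha, 4×ERE-luciferase) were precultured 5 days in phenol red-free medium with 10% charcoal-stripped FBS, given 10.0nM ICI-182,780 (final), then treated with compounds at 15 concentrations for 22hr at 37C; luminescence read with ONE-Glo.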

Assay [12] deals with Androgen receptor (Homo sapiens) (UniProt P10275). The experiment in a line: qHTS assay to identify small molecule antagonists of the androgen receptor (AR) signaling pathway using the MDA cell line in the presence of 0.5 nM R1881 (AID 1259243). Also: nearly all actives have a fitted effect of over 50% in size. Also: potency is read from the fitted curve at half-maximal effect. The gist of the method:
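MDA-kb2 human breast carcinoma cells carrying an MMTV-luciferase reporter (AR- and GR-responsive) were plated, rested 5 hr at 37C, dosed with compounds, then stimulated with 0.5 nM R1881 (final) for 16 hr; luminescence was read after ONE-Glo.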

A short description of assay [13]: qHTS assay to identify small molecule HDAC inhibitors - cell viability counter screen (AID 1259365). Also: series mostly up to about 92 µM; nearly all actives have a fitted effect of over 50% in size. The method, boiled down:
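Cytotoxicity was gauged in wild-type HCT-116 cells after a brief 2hr treatment with DMSO-dissolved compounds at 37C and 5% CO2, using CellTiter-Glo luminescence developed for 30min at room temperature.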

Assay [14] in a line: qHTS assay to identify small molecule antagonists of the sonic hedgehog signaling (Shh) pathway - cell viability counter screen (AID 1259367). Also: nearly all actives have a fitted effect of over 55% in size. The method, boiled down:
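Seed 3T3 Gli1-Luc cells at 2,000 per well; incubate 4 hr; add compound in DMSO, then conditioned medium; incubate at 37C with 5% CO2; add CellTiter-Fluor after 23 hr; read fluorescence 1 hr later.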

Assay [15] can be described thus: qHTS assay to identify small molecule antagonists of the sonic hedgehog signaling (Shh) pathway (AID 1259369; calls by dose curve; also: nearly all actives have a fitted effect of over 45% in size; also: potency is read from the fitted curve at half-maximal effect). The gist of the method: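 NIH/3T3-derived 3T3Gli1-Luc cells with stably integrated Gli1-Luc reporter were preincubated 4hr at 37 C, then given compounds in DMSO plus Shh conditioned medium and incubated 24hr. Firefly luciferase luminescence read after 30min reagent at room temperature.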

The target in assay [16] is Androgen receptor (Homo sapiens) (UniProt P10275). The assay can be described thus: qHTS assay to identify small molecule agonists of the androgen receptor (AR) signaling pathway in the presence of an antagonist (AID 1259381; calls by dose curve; also: nearly all actives have a fitted effect of over 15% in size). The method, boiled down:
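MDA-kb2 human breast carcinoma cells carrying an MMTV-luciferase reporter (AR- and GR-responsive) were treated with compounds at 15 concentrations plus 3.0uM final nilutamide for 16hr at 37C without CO2; luminescence was read after ONE-Glo addition.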

Assay [17] is described as follows: qHTS assay to identify small molecule antagonists of the estrogen receptor beta (ER-beta) signaling pathway - cell viability counter screen (AID 1259382). Also: series mostly up to about 92 µM; nearly all actives have a fitted effect of over 55% in size. The method, boiled down:
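ER-beta-UAS-bla HEK293T cells (2,000/well, 2% charcoal-stripped FBS) were pre-incubated 6 hr at 37C, then given compound plus 1nM final 17-beta-estradiol for 16 hr. Viability was read in the same wells by CellTiter-Glo luminescence after 30 min at room temperature.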

The target in assay [18] is Thyrotropin receptor (Homo sapiens) (UniProt P16473). The assay can be described thus: qHTS assay to identify small molecule antagonists of the thyroid stimulating hormone receptor (TSHR) signaling pathway (AID 1259385; calls by dose curve; also: nearly all actives have a fitted effect of over 20% in size). The method, boiled down: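 TSHR-HEK293 cells (800/well) plated 18 h, then compounds with Ro20-1724 and TSH at 1.5 ng/mL final, 30 min at room temperature. cAMP quantified by HTRF (cAMP-d2/anti-cAMP-cryptate, 1 h); 15 concentrations in triplicate.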
Chain of Thyrotropin receptor (Homo sapiens) (P16473 whole entry, looked up): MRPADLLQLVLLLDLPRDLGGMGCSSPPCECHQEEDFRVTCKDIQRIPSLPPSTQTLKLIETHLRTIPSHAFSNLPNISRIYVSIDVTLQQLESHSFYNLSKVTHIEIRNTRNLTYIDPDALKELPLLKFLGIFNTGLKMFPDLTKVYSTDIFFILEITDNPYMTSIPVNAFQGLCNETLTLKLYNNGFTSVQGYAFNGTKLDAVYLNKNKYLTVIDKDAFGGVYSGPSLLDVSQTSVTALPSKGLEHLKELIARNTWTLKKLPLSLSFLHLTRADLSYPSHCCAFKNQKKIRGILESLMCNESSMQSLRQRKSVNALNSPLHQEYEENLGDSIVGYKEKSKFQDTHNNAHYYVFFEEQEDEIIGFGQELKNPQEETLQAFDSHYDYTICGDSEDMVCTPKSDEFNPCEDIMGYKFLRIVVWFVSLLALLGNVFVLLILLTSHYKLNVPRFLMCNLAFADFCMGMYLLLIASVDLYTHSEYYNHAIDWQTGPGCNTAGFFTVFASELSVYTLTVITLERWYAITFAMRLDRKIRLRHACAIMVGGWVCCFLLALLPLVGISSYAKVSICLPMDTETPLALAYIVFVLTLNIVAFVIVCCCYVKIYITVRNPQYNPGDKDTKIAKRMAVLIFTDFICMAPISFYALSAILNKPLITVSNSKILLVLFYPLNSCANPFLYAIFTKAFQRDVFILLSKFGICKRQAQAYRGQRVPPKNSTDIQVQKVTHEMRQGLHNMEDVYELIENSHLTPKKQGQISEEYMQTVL

Assay [19] addresses Estrogen receptor beta (Homo sapiens) (UniProt Q92731). The assay can be described thus: qHTS assay to identify small molecule antagonists of the estrogen receptor beta (ER-beta) signaling pathway (AID 1259378; active = well fitted inhibition curve with a large enough effect in the signal ratio in the repeat runs, not every such curve was filed as active; the % refers to the signal ratio). The method, boiled down: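 ER-beta-UAS-bla HEK293T cells in 2% charcoal-stripped FBS medium treated with compound plus 1nM final 17-beta-estradiol for 16 hr at 37C. Beta-lactamase reporter read by FRET substrate fluorescence after 2 hours at room temperature.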

Assay [20] is described as follows: qHTS assay to identify small molecule agonists or antagonists of the thyroid stimulating hormone receptor (TSHR) signaling pathway - wild type cell line counter screen (AID 1259384; calls by dose curve). The method, boiled down: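 Wild-type Hek293 cells, 800/well, 18 h at 37C, then compound with Ro20-1724 for 30 min RT. cAMP by HTRF (cAMP-d2/anti-cAMP cryptate), 1 h RT, fluorescence read. 15 concentrations, triplicates.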

Unmarked numbers belong to inactive results. Records with an inconclusive call do not appear. A structure can be active in one record and inactive in another. Active and inactive are the calls of the source. Unless noted, calls follow the shape of the dose curve; as a rule, active = well fitted curve in the direction sought with a large enough effect in the repeat runs; inconclusive = weak or mixed curves; inactive = no such curve, though single readings can be large; an effect the other way counts as inactive or inconclusive.
% is scaled to controls: 0 for no effect and ±100 for the full control effect.

Chain of Estrogen receptor beta (Homo sapiens) (Q92731 whole entry, looked up): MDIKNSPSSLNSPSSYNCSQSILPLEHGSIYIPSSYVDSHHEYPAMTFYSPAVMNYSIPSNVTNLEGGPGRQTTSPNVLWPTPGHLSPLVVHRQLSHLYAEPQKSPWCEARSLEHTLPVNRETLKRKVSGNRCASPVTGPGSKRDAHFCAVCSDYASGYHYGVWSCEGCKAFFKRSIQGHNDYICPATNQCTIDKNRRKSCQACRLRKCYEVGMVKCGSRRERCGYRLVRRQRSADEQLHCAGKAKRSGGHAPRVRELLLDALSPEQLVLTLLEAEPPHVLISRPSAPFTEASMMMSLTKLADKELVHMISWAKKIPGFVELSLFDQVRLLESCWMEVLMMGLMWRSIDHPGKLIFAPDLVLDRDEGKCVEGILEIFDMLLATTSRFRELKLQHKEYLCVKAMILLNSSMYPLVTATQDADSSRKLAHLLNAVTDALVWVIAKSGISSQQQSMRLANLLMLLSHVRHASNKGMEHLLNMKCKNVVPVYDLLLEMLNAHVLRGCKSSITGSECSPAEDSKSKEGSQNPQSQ
Chain of Androgen receptor (Homo sapiens) (P10275 whole entry, looked up): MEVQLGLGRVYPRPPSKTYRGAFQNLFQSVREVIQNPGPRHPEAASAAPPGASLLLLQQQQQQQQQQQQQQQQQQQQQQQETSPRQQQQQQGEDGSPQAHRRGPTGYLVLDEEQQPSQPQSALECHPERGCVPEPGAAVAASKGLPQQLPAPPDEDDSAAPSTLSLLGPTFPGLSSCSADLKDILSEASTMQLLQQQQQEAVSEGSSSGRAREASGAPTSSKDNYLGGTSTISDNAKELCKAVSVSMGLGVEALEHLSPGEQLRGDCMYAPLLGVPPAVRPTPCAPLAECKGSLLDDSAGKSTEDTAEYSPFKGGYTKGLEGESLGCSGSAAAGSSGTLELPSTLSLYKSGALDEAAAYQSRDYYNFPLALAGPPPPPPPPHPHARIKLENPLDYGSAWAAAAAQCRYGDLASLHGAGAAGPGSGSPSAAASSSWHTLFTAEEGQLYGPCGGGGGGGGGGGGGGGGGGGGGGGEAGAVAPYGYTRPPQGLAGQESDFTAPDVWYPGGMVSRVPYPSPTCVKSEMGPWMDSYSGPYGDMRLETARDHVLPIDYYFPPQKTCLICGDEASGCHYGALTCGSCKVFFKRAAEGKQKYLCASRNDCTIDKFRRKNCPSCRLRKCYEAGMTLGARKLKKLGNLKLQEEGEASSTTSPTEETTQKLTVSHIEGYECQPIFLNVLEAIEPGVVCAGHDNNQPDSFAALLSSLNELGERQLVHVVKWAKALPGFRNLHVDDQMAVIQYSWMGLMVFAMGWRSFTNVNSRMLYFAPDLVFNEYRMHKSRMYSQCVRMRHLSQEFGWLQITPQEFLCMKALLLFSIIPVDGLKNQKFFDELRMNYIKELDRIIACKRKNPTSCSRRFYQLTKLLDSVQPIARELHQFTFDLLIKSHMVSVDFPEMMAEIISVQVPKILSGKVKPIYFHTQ

Turning to `OCCN1CCN(CCCN2c3ccccc3C=Cc3ccccc32)CC1`, the Potency entry in assay [1], in [2], in [3], in [5], in assay [8] and in assay [9] was “inactive” each time. For the same compound, in assay [11], the Potency entry was “inactive”. The PLD induction in assay [4] is 0.496% [at 7.66 µM]. For the same compound, the values for the Potency in assay [4], in assay [6] and in [10] were 12.6 µM (active), 11.9 µM (active) and 5.31 µM (active), respectively. For the same compound, the call in assay [7] was inactive.

Regarding `O=CC1CC=CCC1` (configuration not stated), the Potency entry in assay [1], in [2], in [12], in [3], in assay [5] and in assay [13] was “inactive” throughout. Further, the Potency result in assay [6], in assay [14], in assay [15], in [9], in assay [10] and in [16] was “inactive” in each case. Also, the Potency entry in assay [17], in assay [11] and in assay [18] was “inactive” each time. Moreover, the call in assay [7] was inactive.

As to `CCCCCCCCCCCCCCCCOS(=O)(=O)O`, the Potency entry in assay [1], in assay [2], in assay [12], in [5], in [13] and in [6] was “inactive” each time. The Potency entry in assay [14], in assay [15], in assay [8], in assay [19], in assay [9] and in assay [16] was “inactive” each time. For the same compound, the Potency result in [11] and in [20] was “inactive” each time. In addition, the compound was called inactive in [7]. Besides, the Potency in assay [10] is 33.5 µM (active).

`CC(C)CC(=O)C1C(=O)c2ccccc2C1=O`: the Potency result in [1], in [2], in assay [13], in assay [14], in assay [8] and in assay [16] was “inactive” throughout. In addition, the Potency result in assay [17], in assay [11] and in assay [20] was “inactive” throughout. For the same compound, the Potency in assay [12] is 48.6 µM (active); in assay [15], 61.1 µM (active). For the same compound, the outcome in [7] was inactive.

As for `Nc1cccc([N+](=O)[O-])c1`, the Potency entry in assay [1], in assay [2], in [12], in assay [6], in assay [14] and in assay [15] was “inactive” in each case. Moreover, the Potency result in assay [19], in [9], in assay [10], in assay [16], in assay [17] and in assay [11] was “inactive” each time. Moreover, the compound was called inactive in assay [7].

Consider `CN(C)CCOC(c1ccccc1)c1ccc(Br)cc1` (configuration not stated), for which the Potency entry in assay [1], in assay [2], in assay [12], in assay [3], in assay [5] and in assay [13] was “inactive” throughout. The Potency entry in [14], in assay [9], in [16], in assay [11] and in assay [20] was “inactive” in each case. Moreover, the compound was called inactive in assay [7]. Besides, the Potency was 2.11 µM (active) in assay [15] and 23.7 µM (active) in assay [10].

For the compound `C=CCOc1ccccc1OCC(O)CNC(C)C` (configuration not stated), the Potency result in assay [1], in [2], in assay [3], in assay [4], in assay [5] and in assay [13] was “inactive” in each case. In addition, the Potency result in assay [6], in assay [14], in assay [15], in [8], in assay [19] and in assay [9] was “inactive” in each case. For the same compound, the Potency result in [10], in [17] and in [11] was “inactive” in each case. Moreover, the compound was classed as inactive in [7].

In the case of `C/C(=C(\CCOP(=O)(O)O)SC(=O)c1ccccc1)N(C=O)Cc1cnc(C)nc1N`, the activity change, negative = cytotoxicity in assay [1] is -4.04% [at 8.39 µM]; in [13] it was 6.82% [at 8.39 µM]; in assay [9], 1.6% [at 8.39 µM]; in assay [10] it was 7.29% [at 8.39 µM]; in assay [17], 2.09% [at 8.39 µM]. For the same compound, the results for the viability change, negative = cytotoxic in assay [2], in assay [6] and in assay [14] were 2.34% [at 8.39 µM], -1.58% [at 8.39 µM] and 0.0493% [at 8.39 µM], respectively. Besides, the activity, negative = inhibition in assay [12] is 2.6% [at 8.39 µM]. In addition, the activity change, negative = inhibition in [3] is 5.19% [at 8.39 µM]; in assay [5], -1.49% [at 8.39 µM]; in assay [15], 1.8% [at 8.39 µM]; in assay [18], -1.28% [at 8.39 µM]. The Potency result in assay [4] was “inactive”. Also, in assay [7], the activity change was 0.138% [at 8.39 µM]. The activation was -1.54% [at 8.39 µM] in assay [16] and 0.094% [at 8.39 µM] in [11]. In assay [20], the cAMP activity change was -0.23% [at 8.39 µM, stronger effect = higher value].

These data come from PubChem BioAssay (Tox21).
